aSyn yeast inh: rescues yeast growth from alpha-synuclein toxicity; Yeast expressing alpha-synuclein, growth rescue, BacTiter-Glo, 24 h; Potency, µM (highest dose often 46.1 µM), inactives show at the highest dose growth rescue (activation), most hits filed as activators; 370,000 compounds, 0.14% hits; also: % of control where 0% means no effect; nearly all actives have a fitted effect of over 65% in size
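Readout is rescue of growth in alpha-synuclein-expressing yeast, so inhibitors of toxicity appear as activators. Growth after 24 hr at 30 deg C in galactose medium is quantified by luminescence.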
Mito fusion act: blocks mitochondrial division or promotes mitochondrial fusion | S. cerevisiae fusion-defective mutant growth rescue, CellTiterGlo 48 h | Potency, µM (highest dose often 46.1 µM), inactives show at the top dose growth rescue (activation), usual class: activators | 320,000 compounds, 0.23% hits; also: % of control where 0% means no effect; nearly all actives have a fitted effect of over 45% in size
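Temperature-sensitive fusion-defective S. cerevisiae (e.g. fzo1-1, mgm1-5) were grown with compound in YPEG medium (3% ethanol, 3% glycerol) for 48 hours at 37C. Growth rescue was measured as viability by CellTiterGlo luminescence after 10 minutes at ambient.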
TDP-43 yeast inh: TDP-43 toxicity inhibition in yeast | TDP-43 expressing yeast growth rescue, BacTiter-Glo, 24 h | Potency, µM (top dose mostly 46.1 µM), inactives show at the top dose growth rescue (activation), usual class: activators | 410,000 compounds, 1.8% hits; also: % of control where 0% means no effect; nearly all actives have a fitted effect of over 50% in size
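Galactose-induced TDP-43 yeast, OD600=0.02, compound pinned; 24 hr, 30 deg C; BacTiter-Glo luminescence for growth. Inhibitors of TDP-43 toxicity read as activators.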
Abeta rescue: A-beta toxicity reversal in yeast | yeast expressing A-beta42, growth rescue, OD600, 48 h; response scale: 0% DMSO, 100% iron-clioquinol control | Potency, µM (titrated, usually from 46.1 µM), usual class: activators | 410,000 compounds, 0.063% hits | AID 1347071; also: nearly all actives have a fitted effect of over 55% in size
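Growth rescue measured by 600 nm absorbance after 48 h yeast culture at 30 C with compound. Values normalized between DMSO and an equimolar ferric chloride plus clioquinol control.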
FUS yeast rescue: rescues growth of FUS-expressing yeast. 390,000 compounds, 0.24% hits. Potency, µM (doses to about 76.6 µM), actives largely listed as activators. S. cerevisiae FUS-expressing, growth rescue, OD600, 24 h;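 also: plate controls were DMSO vehicle for no effect and reference control for full effect; nearly all actives have a fitted effect of over 55% in size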
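Absorbance at 600 nm, taken 24hr after compound addition, measured rescue of FUS-yeast growth at 30C. Induction used 2% galactose with seeding at OD 0.005. Controls: CP55940 from 92uM final, DMSO only.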
Active calls of the source: *; i = inactive; ? = inconclusive; . = no result given; ! = not active in a repeat; [ ] = dose if it differs, or a comment. In the library only some 2.2% were active in any assay of this set; here they are far more common. Calls follow the shape of the dose curve; as a rule, active = well fitted curve in the direction sought with a large enough effect; inconclusive = small, poorly fitted or top-dose-only effect, or another doubt; inactive = no such curve, though single readings can be large; an effect the other way counts as inactive or inconclusive. Potency is read from the fitted curve at half-maximal effect.

SMILES | aSyn yeast inh | Mito fusion act | TDP-43 yeast inh | Abeta rescue | FUS yeast rescue
O=C(Nc1ccccc1C(=O)NCc1ccccc1)c1ccccc1Br | -27% | ? | 17% | i | i
CSc1nn(Cc2ccc(Br)cc2)c(N(C(C)=O)C(C)=O)c1S(=O)(=O)c1ccccc1 | . | . | 35µM* | i | i
CN(C)c1nc(Cl)nc(N(C#N)CCOc2ccccc2)n1 | 1% | -4% | 11µM* | i | i
CCn1c(SCc2nc(-c3ccccc3)no2)nc2ccccc21 | 6% | 8% | 16µM* | i | i
CCc1nc2ccccc2c(C(=O)OCC(=O)N(C)Cc2ccccc2)c1C | 3% | . | 35µM* | i | i
CCCCn1cnc2c(SCc3ccccc3F)nc(N)nc21 | 7% | . | 18µM* | i | .
Cc1ccc(-c2cc(N)n[nH]2)cc1 | -7% | -3% | -17% | i | 28µM*
Cc1ccc(C)c(OCCC(=O)OCC(=O)N2CCN(S(=O)(=O)c3ccc(Cl)cc3)CC2)c1 | 11% | -1% | ? | i | i
O=S(=O)(Nc1cccc2ccccc12)c1ccc2ccccc2c1 | 20µM* | . | . | . | .
O=C(Nc1ccc(F)cc1)c1ccc(CSc2ccccc2)o1 | -12% | ? | 16µM* | i | i
COc1ccc(S[C@]2(C(=O)N3CCOCC3)CC(=O)N(C(=O)C3CC3)[C@@H]2c2ccc(OC)cc2)cc1 | . | . | . | . | i
COc1ccccc1C(=O)Nc1nnc(-c2ccc3c(c2)CCCC3)o1 | ? | 8% | 18µM* | i | ?
CCN1CCCC1CN(Cc1cc2cc(C)cc(C)c2[nH]c1=O)C(=O)Nc1ccccc1OC (stereo not drawn) | -1% | 8% | -6% | i | 32µM*
COc1cc(/C=C\C(=O)OCn2nnc3ccccc3c2=O)cc(OC)c1OC | ? | 13% | 20µM* | i | i
Cc1ccc(-n2c(C)cc(C(=O)CSc3nncs3)c2C)cc1 | -20% | ? | 22µM* | i | i
c1csc(-c2nn3cnnc3c3ccccc23)c1 | -1% | -12% | 22µM* | i | i
CN1C(=O)c2ccccc2N(C)C1c1ccccc1Cl (stereo not drawn) | 13% | 11% | 16µM* | i | i
CCOc1ccc(NS(=O)(=O)c2ccc3[nH]c4c(c3c2)CCCC4)cc1 | . | . | 0% | i | i
COc1ccc(C=Nn2c(-c3ccc(F)cc3)n[nH]c2=S)cc1OCc1ccccc1 | . | . | . | . | i
Cc1ccc(-c2nnn(C(C)C(=O)N3c4ccccc4CCc4ccccc43)n2)cc1 (stereo not drawn) | -2% | 14µM* | 1% | i[9.22 µM] | i
CCOC(=O)c1ccc(CNc2ncnc3nc[nH]c23)cc1 | 25µM* | . | . | . | .
CC1(C)CCC[C@@]2(C)CC=C(C(=O)O)[C@@H]3C[C@]312 | ? | 5% | 11µM* | i | i
O=S1(=O)CC(N2CCCC2)CN1 (stereo not drawn) | . | . | . | . | i
C[C@@H]1COc2cc(F)ccc2S(=O)(=O)N1C | . | . | . | . | i
CC1(Cc2cc(Cl)ccc2C(F)(F)F)C(=O)Nc2c(Cl)cccc21 (stereo not drawn) | 0% | . | 2% | i | i
SMILES | aSyn yeast inh | Mito fusion act | TDP-43 yeast inh | Abeta rescue | FUS yeast rescue
CCc1ccc(NC(=O)c2cc(S(=O)(=O)NC3CCCC3)ccc2F)cc1 | . | . | 20µM* | i | i
COc1ccccc1N1CCN(N=Cc2ccccc2Br)CC1 | . | . | . | . | i
Cc1cccc(-c2nc3c4ccccc4n(CC(=O)Nc4cccc(F)c4)c(=O)n3n2)c1 | . | . | ? | i | i
CCO/C=C1/C(=O)N(C)C(=O)c2cc(OC)ccc21 | 2% | -2% | 13µM* | i | i
CN(C)c1nc(OCCOC(=O)COc2ccc(Cl)cc2Cl)nc(N(C)C)n1 | -1% | -2% | -9% | i | ?
CCN1C(=O)[C@H]2[C@@H](c3ccc(-c4ccc(Cl)c(Cl)c4)cc3)N3CCCC[C@@]3(C(=O)OC)[C@H]2C1=O | ? | ? | 13% | i | i
O=C(N/N=C/c1ccc(N2CCOCC2)cc1)c1ccncc1 | 2% | 2% | -20% | i | .
CC(=O)c1ccc(Sc2nnnn2-c2ccccc2)c([N+](=O)[O-])c1 | -19% | 4% | 20µM* | i | i
O=C(NC1CCCCN(Cc2ccc(Cl)cc2)C1=O)C1C2CC3CC(C2)CC1C3 (stereo not drawn) | . | . | . | . | i
O=C(COc1ccccc1Br)NCc1ccco1 | 1% | 2% | -10% | i | i
Cc1ccc(C(=O)NC(C)c2ccncc2)o1 (stereo not drawn) | -7% | 2% | 2% | i | i
C[C@@H]1COc2cc(Br)ccc2S(=O)(=O)N1Cc1cn(CCC2OCCO2)nn1 | . | . | . | . | i
CCOC(=O)c1[nH]c2ccccc2c1NC(=O)c1cc(Cl)ccc1Cl | . | . | 3% | i | i
Cc1cc2ncn(/N=C/c3ccc([N+](=O)[O-])o3)c2cc1C | ? | -18% | 8.9µM* | i | i
O=C(c1ccc(OCCN2CCCCC2)cc1)c1c(-c2ccc(O)cc2)sc2cc(O)ccc12 | -4% | 18µM*! | 23% | i | ?
COc1ccc(/C=C/c2nccc3c2[nH]c2ccccc23)cc1 | 3% | . | . | . | .
S=C1NC(c2cccs2)=CC(c2ccc(Br)cc2)N1 (stereo not drawn) | -6% | ? | 20µM* | i | .
COc1cc(-c2cc(=O)c3c(C)cc(O)cc3o2)cc(OC)c1OC | 0% | . | 0% | i | .
O=C(Nc1ccc2c(c1)Cc1ccccc1-2)NC1CCCCN(Cc2cccc(Cl)c2)C1=O (stereo not drawn) | . | . | . | . | i
Cc1cc(C)cc(OCC(=O)NNC(=O)c2ccccn2)c1 | ? | 1% | 20µM* | ? | i
COc1ccc(-c2nc(C)c(CCNS(=O)(=O)c3cc(Cl)ccc3Cl)s2)cc1 | ? | . | 25µM* | i | ?
Cc1ccc(C(=O)NC(=S)NNC(=O)COc2ccc([N+](=O)[O-])cc2)cc1 | 12% | -7% | 20µM* | ? | i
Cc1ccc(S(=O)(=O)c2c(N)n(Cc3ccco3)c3nc4ccccc4nc23)cc1 | 2% | 5% | 10% | i | 22µM*
COc1cccc(CNS(=O)(=O)c2cc3[nH]c(=O)c(=O)[nH]c3cc2C)c1 | . | . | 20% | i | i

High-throughput results: PubChem BioAssay, National Center for Advancing Translational Sciences (NCATS)
